Measured values from PubChem BioAssay (NCATS).
“And” between values parts separate entries of the source, which are not always exact repeats. Equal values may be shown once. Records with an inconclusive call do not appear. The source made the active and inactive calls. Calls come from the whole dose curve; as a rule, active = well fitted curve in the direction sought with a large enough effect; inconclusive = small, poorly fitted or top-dose-only effect, or another doubt; inactive = no such curve, though single readings can be large; an effect the other way counts as inactive or inconclusive.

What was measured:
[1] = system: Zika virus NS2B-NS3 protease (linked construct); assay: Confirmatory screen NINDS AMC qHTS for Zika virus inhibitors (AID 1347152); note: potency is the fitted concentration of half-maximal effect; nearly all actives have a fitted effect of over 70% in size
Procedure, shortened: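 In this dose-response qHTS, AMC release from 10 microM Bz-Nle-KRR-AMC by 1 nM linked protease is measured over 15 minutes (about 20% conversion) at pH 8.0. Percent inhibition is fitted to a 4-parameter Hill curve.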

[2] = system: Zika virus NS2B-NS3 protease (unlinked complex); assay: Confirmatory screen GU AMC qHTS for Zika virus inhibitors (AID 1347153);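 note: percent inhibition with 0% = no inhibitor control and 100% = no enzyme control; nearly all actives have a fitted effect of over 70% in size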
Procedure, shortened: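 Unlinked enzyme 25 nM, Tris pH 8.0/0.01% Tween 20; cpd 15 min RT, dark; + AMC substrate 10 µM (Km 18.3 µM); 340/450 nm read at t0 and 15 min; % inhibition → 4-param fit.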

[3] = system: Zika virus NS2B-NS3 protease; assay: Primary screen GU AMC qHTS for Zika virus inhibitors (AID 1347154); note: nearly all actives have a fitted effect of over 70% in size; note: potency is the fitted concentration of half-maximal effect;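 for activity change, negative = inhibition: 0% = no-inhibitor control and -100% = no-enzyme control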
Procedure, shortened: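 Unlinked Zika NS2B hydrophilic domain/NS3 protease domain noncovalent complex (25 nM final) in 10 mM Tris-HCl pH 8.0, 0.01% Tween 20, with AMC peptide substrate. Fluorescence (ex 340, em 450 nm) change over 15 min, room temperature; percent inhibition fitted to 4-parameter Hill equation.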

[4] = Confirmatory screen NINDS Rhodamine qHTS for Zika virus inhibitors (AID 1347161); note: nearly all actives have a fitted effect of over 60% in size; note: potency is the fitted concentration of half-maximal effect;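 for activity change, negative = inhibition: purified Zika NS2B-NS3 protease with linked NS2B cofactor domain and Rhodamine110 peptide substrate; plate controls were no-inhibitor control for no effect and no-enzyme control for full effect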
Procedure, shortened: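 Kinetic fluorescence (Ex 480 nm, Em 540 nm) over 15 min with 1.5 microM Rhodamine110 peptide and 25 nM linked protease.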

[5] = Vero cells viability qHTS for Zika virus inhibitors (AID 1347167); note: % is set by controls: 0 for no effect and ±100 for the full control effect
Procedure, shortened: (§1)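 Counter-screen for cytotoxicity of hits from NS2B-NS3 protease qHTS. Overnight-attached cells (2.5 x 10^5 cells/mL, DMEM/4% FBS) were dosed in titration, incubated 24 to 48 hours, then assayed by CellTiter Glo.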

[6] = HepG2 cells viability qHTS for Zika virus inhibitors (AID 1347168); note: % is set by controls: 0 for no effect and ±100 for the full control effect
Procedure, shortened: as §1

[7] = Tertiary RLuc qRT-PCR qHTS assay for Zika virus inhibitors (AID 1347169); note: top concentration of the series differs between compounds; % is set by controls: 0 for no effect and ±100 for the full control effect; nearly all actives have a fitted effect of over 55% in size
Procedure, shortened: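 Orthogonal cell-based infection assay using recombinant ZIKV-RLuc (Cambodian) in Vero cells; compound added prior to virus at MOI 1-2. Incubation lasts 48-72 hrs at 37 degrees C before live-cell Renilla substrate is added and luminescence measured.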

[8] = qHTS to identify inhibitors of the type 1 interferon - major histocompatibility complex class I in skeletal muscle: primary screen against the NCATS Pharmaceutical Collection (AID 1347407);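 note: luminescence of HiBiT knocked into endogenous HLA-B as interferon-induced MHC class I level; % is set by controls: 0 for no effect and ±100 for the full control effect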
Procedure, shortened: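 Cells were seeded with 4 ng/ml IFN-beta, incubated 1 h, then dosed with compounds over eight 1:5 steps up to 46 uM final. After 24 h at 37 C, HiBiT lytic reagent was added and luminescence read after 10 min lysis in the dark.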

[9] = qHTS to identify inhibitors of the type 1 interferon - major histocompatibility complex class I in skeletal muscle: primary screen against the NCATS Mechanism Interrogation Plate v5.0 (MIPE) Libary (AID 1347411);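 note: plate controls were vehicle for no effect and reference inhibitor for full effect; nearly all actives have a fitted effect of over 65% in size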
Procedure, shortened: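 Immortalized human C25cl48 myoblasts with HiBit knocked into endogenous HLA-B*08:01 were stimulated with 4.0 ng/ml IFN-beta and exposed to compounds (11-point 1:3 titration, top 46 uM final) for 24 hrs at 37 C; HiBiT lytic luminescence measured.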

[10] = target: Protein phosphatase 1D (Homo sapiens) (UniProt O15297); assay: RapidFire Mass Spectrometry qHTS Assay for Modulators of WT P53-Induced Phosphatase 1 (WIP1) (AID 1347424);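 note: amount of dephosphorylated VEPPL-S-QETFS peptide product formed by WIP1; plate controls were DMSO wells for no effect and GSK830371 inhibitor control at 10 µM for full effect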
Chain of Protein phosphatase 1D (Homo sapiens) (O15297 whole entry, looked up): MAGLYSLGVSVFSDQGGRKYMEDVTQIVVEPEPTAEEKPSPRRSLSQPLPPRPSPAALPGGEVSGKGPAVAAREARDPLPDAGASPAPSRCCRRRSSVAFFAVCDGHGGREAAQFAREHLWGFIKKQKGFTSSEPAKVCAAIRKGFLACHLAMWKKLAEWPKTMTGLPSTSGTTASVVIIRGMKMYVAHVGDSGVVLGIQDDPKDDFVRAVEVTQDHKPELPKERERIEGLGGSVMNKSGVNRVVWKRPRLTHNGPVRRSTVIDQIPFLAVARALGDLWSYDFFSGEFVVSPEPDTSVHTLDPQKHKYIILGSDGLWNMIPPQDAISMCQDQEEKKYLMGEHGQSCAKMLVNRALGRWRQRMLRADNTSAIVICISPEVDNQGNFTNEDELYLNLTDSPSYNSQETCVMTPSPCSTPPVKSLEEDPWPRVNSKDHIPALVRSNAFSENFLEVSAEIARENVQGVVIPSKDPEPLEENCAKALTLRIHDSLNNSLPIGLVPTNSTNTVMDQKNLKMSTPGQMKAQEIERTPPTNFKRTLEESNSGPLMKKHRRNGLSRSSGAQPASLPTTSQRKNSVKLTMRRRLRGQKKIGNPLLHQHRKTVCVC
Procedure, shortened: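 WIP1 (10 nM final) was preincubated 1 h at room temperature with compounds in Tris-HCl pH 7.5, 30 mM MgCl2, TCEP, EGTA, BSA; 2 uM VEPPL-pS-QETFS phosphopeptide was added for 5 min, quenched with formic acid, and dephosphorylated product quantified by RapidFire MS.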

[11] = system: Zika virus NS2B-NS3 protease (unlinked complex); assay: Primary screen GU Rhodamine qHTS for Zika virus inhibitors: Unlinked NS2B-NS3 protease assay (AID 1347159); note: % is set by controls: 0 for no effect and ±100 for the full control effect; nearly all actives have a fitted effect of over 60% in size
Procedure, shortened: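 Compounds, tested up to 114 microM, were incubated for 15 minutes with 25 nM unlinked NS2B-NS3 protease at pH 8.0. Cleavage of 1.5 microM Rhodamine110 substrate was then followed by fluorescence for 15 minutes.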

[12] = system: Zika virus NS2B-NS3 protease (linked construct); assay: Primary screen NINDS Rhodamine qHTS for Zika virus inhibitors (AID 1347160); conditions: outcome: dose series up to 57.1 µM unless noted; note: % is set by controls: 0 for no effect and ±100 for the full control effect; nearly all actives have a fitted effect of over 55% in size
Procedure, shortened: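 Percent inhibition, normalized to uninhibited and enzyme-free controls, is fitted to a 4-parameter Hill equation. Fluorescence change comes from a 15-min cleavage of 1.5 microM bis-peptide Rhodamine110 substrate by 25 nM linked NS2B-NS3 at room temperature.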

[13] = system: Zika virus NS2B-NS3 protease (unlinked); assay: Optimization of GU AMC qHTS for Zika virus inhibitors: Unlinked NS2B-NS3 protease assay (AID 1347151); note: nearly all actives have a fitted effect of over 80% in size; note: potency is the fitted concentration of half-maximal effect;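 for activity change, negative = inhibition: 0% = no-inhibitor control and -100% = no-enzyme control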
Procedure, shortened: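 Percent inhibition is derived from the 15-min change in AMC fluorescence, normalized against no-inhibitor and no-enzyme controls, then fitted to a 4-parameter Hill curve. Aprotinin was the intraplate control.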

[14] = target: Lysine-specific demethylase 5B (Homo sapiens) (UniProt Q9UGL1); assay: Optimization screen for KDM5B Histone Demethylases FDH coupled qHTS against the LOPAC library (AID 1347166); conditions: KDM5B demethylation, FDH-coupled NADH fluorescence (FDH is formaldehyde dehydrogenase); at 57.5 µM (top of the series); note: 0% is about no effect
Chain of Lysine-specific demethylase 5B (Homo sapiens) (Q9UGL1 whole entry, looked up): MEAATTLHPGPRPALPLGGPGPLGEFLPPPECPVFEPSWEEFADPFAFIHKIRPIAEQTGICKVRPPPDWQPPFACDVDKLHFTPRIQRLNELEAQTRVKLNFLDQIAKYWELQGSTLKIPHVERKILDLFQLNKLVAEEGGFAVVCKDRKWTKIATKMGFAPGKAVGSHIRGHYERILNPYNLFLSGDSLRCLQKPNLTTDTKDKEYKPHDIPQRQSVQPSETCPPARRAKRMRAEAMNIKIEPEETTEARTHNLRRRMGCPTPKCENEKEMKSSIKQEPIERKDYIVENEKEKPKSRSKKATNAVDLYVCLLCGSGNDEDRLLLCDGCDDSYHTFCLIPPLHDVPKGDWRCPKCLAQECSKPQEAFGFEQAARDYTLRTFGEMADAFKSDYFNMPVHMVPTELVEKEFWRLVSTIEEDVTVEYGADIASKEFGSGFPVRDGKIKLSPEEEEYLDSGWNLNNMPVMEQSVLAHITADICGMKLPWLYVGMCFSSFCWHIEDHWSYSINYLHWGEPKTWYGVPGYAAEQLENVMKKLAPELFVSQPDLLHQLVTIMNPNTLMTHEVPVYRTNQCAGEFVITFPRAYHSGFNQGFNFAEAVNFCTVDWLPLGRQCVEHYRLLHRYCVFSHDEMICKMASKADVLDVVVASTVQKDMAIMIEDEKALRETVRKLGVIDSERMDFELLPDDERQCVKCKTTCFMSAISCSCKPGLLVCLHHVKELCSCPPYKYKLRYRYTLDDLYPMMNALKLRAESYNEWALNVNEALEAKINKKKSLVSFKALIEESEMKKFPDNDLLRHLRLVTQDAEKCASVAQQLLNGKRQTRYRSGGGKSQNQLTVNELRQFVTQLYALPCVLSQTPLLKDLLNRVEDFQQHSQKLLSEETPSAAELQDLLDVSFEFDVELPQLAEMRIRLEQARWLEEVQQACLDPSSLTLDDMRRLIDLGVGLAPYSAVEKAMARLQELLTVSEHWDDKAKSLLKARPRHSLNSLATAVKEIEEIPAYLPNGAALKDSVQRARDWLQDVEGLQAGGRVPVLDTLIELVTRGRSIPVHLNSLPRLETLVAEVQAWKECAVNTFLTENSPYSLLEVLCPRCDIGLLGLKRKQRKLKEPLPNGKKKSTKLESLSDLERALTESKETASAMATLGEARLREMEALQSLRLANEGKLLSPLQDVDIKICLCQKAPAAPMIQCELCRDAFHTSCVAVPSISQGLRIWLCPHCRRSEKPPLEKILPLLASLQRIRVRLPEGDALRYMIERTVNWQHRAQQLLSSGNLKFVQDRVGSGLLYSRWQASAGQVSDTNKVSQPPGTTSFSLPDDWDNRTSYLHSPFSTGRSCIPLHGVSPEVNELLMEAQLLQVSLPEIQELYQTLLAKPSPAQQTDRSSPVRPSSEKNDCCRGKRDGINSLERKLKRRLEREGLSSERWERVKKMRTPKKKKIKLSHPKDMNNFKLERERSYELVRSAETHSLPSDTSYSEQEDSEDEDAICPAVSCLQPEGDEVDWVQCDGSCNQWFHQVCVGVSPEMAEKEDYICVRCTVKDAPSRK
Procedure, shortened: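 KDM5BDeltaAP (200nM final) preincubated 10 min with compound, then 12.5uM H3K4Me3, 25uM a-ketoglutarate, ascorbate, Fe(II), NAD+ and FDH added; 50mM HEPES pH 7.5, 0.01% Tween-20. NADH fluorescence (340/450 nm) change over 30 min, room temperature.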

[15] = qHTS to identify inhibitors of the type 1 interferon - major histocompatibility complex class I in skeletal muscle: primary screen against the NCATS LOPAC collection (AID 1347405);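 note: lytic HiBiT luminescence reporting HLA-B protein level; % is set by controls: 0 for no effect and ±100 for the full control effect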
Procedure, shortened: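 Immortalized human C25cl48 myoblasts with HiBiT knocked into endogenous HLA-B*08:01 were stimulated with 4.0 ng/ml IFN-beta and given compounds in a 7-point, 1:4.3 titration from 46 uM final; after 24 hrs, lytic HiBiT luminescence was read.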

[16] = qHTS for inhibitors of adenylyl cyclases using a fission yeast platform: a pilot screen against the NCATS LOPAC library (AID 1347410);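 note: plate controls were DMSO vehicle for no effect and DPI positive control for full effect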
Procedure, shortened: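 Growth medium went into the plates first, then compounds were pinned (final up to 57 µM), then CHP2027 yeast were added. Plates were incubated overnight (18 h) at 30C in the dark, and GFP was measured by laser scanning cytometry.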

[17] = Confirmatory screen GU Rhodamine qHTS for Zika virus inhibitors qHTS (AID 1347157);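 note: plate controls were no-inhibitor wells for no effect and no-enzyme wells for full effect; nearly all actives have a fitted effect of over 70% in size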
Procedure, shortened: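 Unlinked NS2B/NS3, 25 nM; Rhod110 peptide, 1.5 microM; compounds, up to 114 microM. Reaction run 15 min at RT in 10 mM Tris-HCl pH 8.0, 0.01% Tween 20; kinetic fluorescence change fitted with a 4-parameter Hill model.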

CNC1CCCN(c2c(F)cc3c(=O)c(C(=O)O)cn(C4CC4)c3c2OC)C1 (stereo unspecified)
inactive: Potency [2] | Potency [4] | Potency [5] | Potency [6] | Potency [7] | Potency [8] | Potency [9] | outcome [10]
active: Potency [1] 27.1 µM | Potency [3] 25.6 µM

CC(C(=O)O)c1ccc2c(c1)CC(=O)c1ccccc1S2 (stereo unspecified)
inactive: Potency [3] | Potency [11] | outcome [12] | Potency [8] | Potency [9]

CC(=O)[C@H]1CC[C@H]2[C@@H]3CCC4=CC(=O)CC[C@]4(C)[C@H]3CC[C@]12C
inactive: Potency [13] | Potency [3] | activity, negative = inhibition [14] -4.17%

CNS(=O)(=O)CCc1ccc2[nH]cc(C3CCN(C)CC3)c2c1
inactive: Potency [13] | Potency [3] | Potency [11] | outcome [12] | outcome [15] | Potency [8] | outcome [16] | outcome [10]

CC(C)(Sc1cc(C(C)(C)C)c(O)c(C(C)(C)C)c1)Sc1cc(C(C)(C)C)c(O)c(C(C)(C)C)c1
inactive: Potency [3] | outcome [17] | Potency [4] | activity change, negative = inhibition [7] -19.1% [at 0.566 µM] | Potency [8] | Potency [9]

O=C(O)C1CCCN(CCC=C(c2ccccc2)c2ccccc2)C1 (stereo unspecified)
inactive: Potency [13] | Potency [3] | activity, negative = inhibition [14] -3.3% | outcome [15] | outcome [16] | Potency [9]

O=C(O)c1cn(C2CC2)c2cc(N3CCNCC3)c(F)cc2c1=O
active: Potency [1] 24.1 µM
inactive: Potency [5] | Potency [6] | Potency [7] | outcome [10]

COc1cc2nc(N3CCCN(C)CC3)nc(NC3CCN(Cc4ccccc4)CC3)c2cc1OC
inactive: outcome [16]
active: Potency [13] 21.2 µM | Potency [3] 27.1 µM

COc1cc2c(Nc3ccc(Br)cc3F)ncnc2cc1OCC1CCN(C)CC1
inactive: Potency [3] | Potency [11] | outcome [12] | Potency [8] | outcome [10]

Nc1nc(N)c2nc(CNc3ccc(C(=O)NC(CCC(=O)O)C(=O)O)cc3)cnc2n1 (stereo unspecified)
inactive: Potency [5] | Potency [6] | Potency [7] | outcome [15] | outcome [16] | Potency [9]
active: Potency [13] 26.7 µM | Potency [1] 27.1 µM | Potency [3] 21.5 µM | Potency [4] 55.3 µM | activity, negative = inhibition [14] -994%

COc1c(N2CCNC(C)C2)c(F)cc2c(=O)c(C(=O)O)cn(C3CC3)c12 (stereo unspecified)
active: Potency [1] 27.1 µM and 30.4 µM | Potency [3] 16.1 µM and 24.1 µM
inactive: Potency [4] | Potency [5] | Potency [6] | Potency [7] | Potency [8] | Potency [9] | outcome [10]

CCN(CC)CC#CCOC(=O)C(O)(c1ccccc1)C1CCCCC1 (stereo unspecified)
inactive: Potency [13] | Potency [3] | activity, negative = inhibition [14] -11% | outcome [15] | outcome [16]
